Laboratory results from PubChem BioAssay (NCATS).
Inconclusive results are not listed. Where a call stands in place of a potency, no number is given. Calls of active or inactive are those of the source. Calls come from the whole dose curve; as a rule, active = well fitted curve in the direction sought with a large enough effect; inconclusive = small, poorly fitted or top-dose-only effect, or another doubt; inactive = no such curve, though single readings can be large; an effect the other way counts as inactive or inconclusive.

What was measured:
[1] = qHTS for differential inhibitors of proliferation of Plasmodium falciparum line Dd2 (AID 1882); details: Potency: Plasmodium falciparum Dd2 proliferation inhibition; note: nearly all actives have a fitted effect of over 65% in size; note: potency is the fitted concentration of half-maximal effect
How it was run: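 SYBR Green I DNA fluorescence read-out, ex 485/em 535 nm. Signals were normalized to 0.29 uM artemisinin and DMSO wells, then corrected using vehicle-only plates flanking each stack. Parasite growth ran 72 h in erythrocytes before lysis.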

[2] = qHTS for differential inhibitors of proliferation of Plasmodium falciparum line W2 (AID 1883); details: Potency: Plasmodium falciparum W2 proliferation inhibition;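 note: parasites grown with compound for 72 h before lysis and staining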; note: potency is the fitted concentration of half-maximal effect
[3] = qHTS for differential inhibitors of proliferation of Plasmodium falciparum line HB3 (AID 1886); details: Potency: Plasmodium falciparum HB3 proliferation inhibition;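 note: parasites grown with compound for 72 h before SYBR Green readout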; note: potency is the fitted concentration of half-maximal effect
[4] = target: Ferritin light chain (Equus caballus) (UniProt P02791); assay: qHTS Validation Assay for Identification of Novel General Anesthetics (AID 2323); note: series mostly up to about 77 µM
How it was run: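 Competitive displacement of profluorescent 1-aminoanthracene (1-AMA, 50% saturated solution in PBS) from 10 uM horse-spleen apoferritin. Compounds incubated 10 min at room temperature; fluorescence read at 380 nm excitation/535 nm emission, normalized to free 1-AMA and complex, fitted with four-parameter Hill equation.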

[5] = target: ATP-dependent DNA helicase Q1 (Homo sapiens) (UniProt P46063); assay: qHTS Validation Assay for Inhibitors of RecQ-Like Dna Helicase 1 (RECQ1) (AID 2353)
How it was run: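 50 nM RECQ1T1 preincubated 15 min with compound in Tris pH 8.0 buffer with MgCl2, DTT, Tween-20 and 2.5 ug/ml poly(dI-dC); started with 200 nM TAMRA/BHQ-2 forked duplex and 2 mM ATP. Unwinding read as fluorescence (525/598 nm), two reads 2 h apart.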

[6] = Cytometric Cell-Based qHTS for Inhibitors of the mTORC1 Signaling Pathway in MEF (Tsc2-/-, p53-/-) Cells (AID 2660);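 note: percent of cells above a phospho-rpS6 to PI ratio cutoff in each well; series mostly up to about 38 µM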
How it was run: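 Percent of cells positive for normalized phospho-S6 staining is reported, with the cutoff set from rapamycin (7.5 nM) versus DMSO wells. Tsc2-/-, p53-/- MEFs received compound for 24 hrs.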

[7] = High Content Imaging Cell-Based qHTS for Inhibitors of the mTORC1 Signaling Pathway in MEF (Tsc2-/-, p53-/-) Cells (AID 2666);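 note: percent of cells scored positive for phospho-rpS6 Ser235/236 immunostaining by imaging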
How it was run: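 Read-out: % positive cells per well, with thresholds from highest- and lowest-signal wells, based on phospho-rpS6 (Ser235/236) intensity normalized to Hoechst nuclear stain. Cells: Tsc2-/-, p53-/- MEFs carrying empty vector; compound 24 hrs, 37 degree Celsius.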

[8] = High Content Imaging Cell-Based qHTS for Inhibitors of the mTORC1 Signaling Pathway in MEF Cells (AID 2667); note: potency is the fitted concentration of half-maximal effect
How it was run: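 MEF (Tsc2-/-, p53-/-, WT Tsc2 re-expressed); cpd 24 h, 37 °C; PFA fix; Alexa-488 anti-p-rpS6 Ser235/236, PI, Hoechst; IN Cell imaging; Hoechst/Alexa-488 intensity ratio; % active cells, thresholds set from rapamycin and DMSO wells.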

[9] = target: RecQ-like DNA helicase BLM (Homo sapiens) (UniProt P54132); assay: qHTS Validation Assay for Inhibitors of Bloom's syndrome helicase (BLM) (AID 2364)
How it was run: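 BLM 50 nM in 25 mM Tris-HCl pH 8.0, 5 mM NaCl, 2 mM MgCl2, 1 mM DTT, 0.01% Tween-20, 2.5 ug/ml poly(dI-dC); 15 min cpd preinc, RT. Start: 200 nM forked DNA + 2 mM ATP (final). TAMRA read, 2 reads 2 h apart.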

ATP-dependent DNA helicase Q1 (Homo sapiens), sequence (P46063 whole entry, looked up): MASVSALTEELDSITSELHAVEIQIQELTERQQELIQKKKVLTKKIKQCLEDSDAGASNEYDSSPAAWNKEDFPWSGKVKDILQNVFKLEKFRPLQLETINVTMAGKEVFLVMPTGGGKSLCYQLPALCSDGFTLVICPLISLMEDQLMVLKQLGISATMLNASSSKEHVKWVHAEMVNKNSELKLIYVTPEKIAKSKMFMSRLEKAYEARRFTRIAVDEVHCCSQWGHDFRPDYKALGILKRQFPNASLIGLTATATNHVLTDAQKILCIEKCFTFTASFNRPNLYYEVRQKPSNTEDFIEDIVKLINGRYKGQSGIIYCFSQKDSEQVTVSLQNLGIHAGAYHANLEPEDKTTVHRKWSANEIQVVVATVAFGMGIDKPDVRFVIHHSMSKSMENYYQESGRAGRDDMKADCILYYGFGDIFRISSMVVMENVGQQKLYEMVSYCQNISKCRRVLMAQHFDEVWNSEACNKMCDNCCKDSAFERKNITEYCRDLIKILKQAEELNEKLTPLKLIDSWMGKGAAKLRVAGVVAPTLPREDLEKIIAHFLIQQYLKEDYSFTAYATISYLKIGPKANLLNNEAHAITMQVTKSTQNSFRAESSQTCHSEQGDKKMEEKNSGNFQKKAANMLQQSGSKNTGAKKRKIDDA
Ferritin light chain (Equus caballus), sequence (P02791 2-175 limits assumed): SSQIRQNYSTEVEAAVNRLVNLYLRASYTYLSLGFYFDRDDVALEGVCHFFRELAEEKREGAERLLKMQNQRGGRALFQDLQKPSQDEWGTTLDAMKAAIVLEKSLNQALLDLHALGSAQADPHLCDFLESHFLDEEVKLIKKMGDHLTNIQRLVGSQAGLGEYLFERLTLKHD
RecQ-like DNA helicase BLM (Homo sapiens), sequence (P54132 whole entry, looked up): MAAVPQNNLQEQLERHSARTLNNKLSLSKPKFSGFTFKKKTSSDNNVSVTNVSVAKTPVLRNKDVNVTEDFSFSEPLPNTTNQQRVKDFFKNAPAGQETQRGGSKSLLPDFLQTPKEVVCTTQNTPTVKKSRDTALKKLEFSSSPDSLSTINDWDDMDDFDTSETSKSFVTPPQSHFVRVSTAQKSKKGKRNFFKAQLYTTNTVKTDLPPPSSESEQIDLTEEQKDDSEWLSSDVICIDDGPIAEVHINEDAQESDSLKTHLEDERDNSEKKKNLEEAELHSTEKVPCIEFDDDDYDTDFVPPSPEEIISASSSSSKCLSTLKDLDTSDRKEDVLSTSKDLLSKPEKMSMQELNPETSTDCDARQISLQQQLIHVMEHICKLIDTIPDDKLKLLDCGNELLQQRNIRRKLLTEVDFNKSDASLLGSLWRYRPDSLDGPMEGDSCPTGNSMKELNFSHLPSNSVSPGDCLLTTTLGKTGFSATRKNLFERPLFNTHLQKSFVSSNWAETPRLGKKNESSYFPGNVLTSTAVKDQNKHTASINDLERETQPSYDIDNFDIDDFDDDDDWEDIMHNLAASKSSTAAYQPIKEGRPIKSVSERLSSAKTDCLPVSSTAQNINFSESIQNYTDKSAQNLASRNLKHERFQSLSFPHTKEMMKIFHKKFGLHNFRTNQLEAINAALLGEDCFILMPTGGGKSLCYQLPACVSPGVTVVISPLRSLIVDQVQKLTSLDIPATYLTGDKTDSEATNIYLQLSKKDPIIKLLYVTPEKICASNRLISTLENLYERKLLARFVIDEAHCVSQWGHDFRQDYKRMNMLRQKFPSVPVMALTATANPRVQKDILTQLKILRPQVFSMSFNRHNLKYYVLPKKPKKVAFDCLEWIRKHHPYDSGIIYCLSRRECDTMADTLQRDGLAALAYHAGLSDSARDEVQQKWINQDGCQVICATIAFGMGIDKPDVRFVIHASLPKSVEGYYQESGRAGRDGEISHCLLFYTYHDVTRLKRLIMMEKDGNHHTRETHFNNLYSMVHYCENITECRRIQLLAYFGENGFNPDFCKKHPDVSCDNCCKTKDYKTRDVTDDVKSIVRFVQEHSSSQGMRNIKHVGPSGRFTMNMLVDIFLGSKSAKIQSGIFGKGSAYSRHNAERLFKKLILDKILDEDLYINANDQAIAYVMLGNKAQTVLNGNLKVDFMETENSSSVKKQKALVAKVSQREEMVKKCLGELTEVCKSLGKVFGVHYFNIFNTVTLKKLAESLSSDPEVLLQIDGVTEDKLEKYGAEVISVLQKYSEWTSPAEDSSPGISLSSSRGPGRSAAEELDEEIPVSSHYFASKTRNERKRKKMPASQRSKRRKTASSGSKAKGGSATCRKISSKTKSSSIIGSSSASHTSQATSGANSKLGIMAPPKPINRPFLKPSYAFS

| SMILES | Potency [1] | Potency [2] | Potency [3] | outcome [4] | outcome [5] | Potency [6] | Potency [7] | Potency [8] | Potency [9] |
| --- | --- | --- | --- | --- | --- | --- | --- | --- | --- |
| O=C1CCCN1CC#CCN1CCCC1 | inactive | inactive | inactive | inactive | inactive | inactive | inactive | inactive | – |
| CNCCc1c[nH]c2ccc(O)cc12 | inactive | inactive | inactive | inactive | inactive | inactive | inactive | inactive | – |
| NC(CP(=O)(O)O)C(=O)O (stereo unspecified) | inactive | inactive | inactive | inactive | inactive | inactive | inactive | inactive | – |
| Cn1cnc(CCN)c1 | inactive | inactive | inactive | inactive | inactive | inactive | inactive | inactive | inactive |
| NC(=O)CN1CC(O)CC1=O (stereo unspecified) | inactive | inactive | 2.82 µM (active) | inactive | inactive | inactive | inactive | inactive | – |
| O=C(O)[C@@H]1CCN1 | inactive | inactive | inactive | inactive | inactive | inactive | inactive | inactive | – |
| C[N+](C)(C)CC(=O)O | inactive | inactive | inactive | inactive | inactive | – | – | – | inactive |
| O=C(O)CC[N+](=O)[O-] | inactive | inactive | inactive | inactive | inactive | inactive | inactive | inactive | – |
| NC(N)=NOCCC(N)C(=O)O (stereo unspecified) | inactive | inactive | inactive | inactive | inactive | inactive | inactive | inactive | – |
| NCc1cc(=O)[nH]o1 | inactive | inactive | inactive | inactive | inactive | inactive | inactive | inactive | inactive |
| O=C(O)Cc1cnc[nH]1 | inactive | inactive | inactive | inactive | inactive | inactive | inactive | inactive | – |
| C[C@@H]1O[C@H](C[N+](C)(C)C)C[C@H]1O | inactive | inactive | inactive | inactive | inactive | inactive | inactive | inactive | inactive |
| C[N+]1(C)C2CCC1CC(OC(=O)C(CO)c1ccccc1)C2 (stereo unspecified) | inactive | inactive | inactive | inactive | inactive | inactive | inactive | inactive | inactive |
| CCCN1CCO[C@@H]2c3cc(O)ccc3OC[C@H]21 | inactive | inactive | inactive | inactive | inactive | inactive | inactive | inactive | inactive |
| Cc1nccc2c1[nH]c1ccccc12 | inactive | 10 µM (active) | 11.2 µM (active) | – | inactive | inactive | inactive | inactive | inactive |
| C#CCOC(=O)C1=CCCN(C)C1 | inactive | 15.8 µM (active) | – | inactive | inactive | inactive | inactive | inactive | inactive |
| NCCc1c[nH]c2ccc(O)cc12 | inactive | inactive | inactive | inactive | inactive | inactive | inactive | inactive | inactive |
| c1ccc(CCCN2CCN(CCOC(c3ccccc3)c3ccccc3)CC2)cc1 | 8.91 µM (active) | 3.16 µM (active) | 7.94 µM (active) | – | inactive | inactive | inactive | – | – |
| CC[C@@]1(O)C(=O)OCc2c1cc1n(c2=O)Cc2cc3ccccc3nc2-1 | 1 µM (active) | 0.794 µM (active) | 0.794 µM (active) | – | inactive | inactive | inactive | 0.104 µM (active) | – |
| COc1cc(C(O)CN)ccc1O (stereo unspecified) | inactive | inactive | inactive | inactive | inactive | inactive | inactive | inactive | – |
| CC1=NN=C(c2ccc(N)cc2)c2cc3c(cc2C1)OCO3 | inactive | 8.91 µM (active) | – | inactive | inactive | inactive | inactive | inactive | inactive |
| CN1C2CCC1CC(OC(=O)c1cc(Cl)cc(Cl)c1)C2 (stereo unspecified) | inactive | 8.91 µM (active) | – | inactive | inactive | inactive | inactive | inactive | inactive |
| C[C@]12N[C@H](Cc3ccccc31)c1ccccc12 | 7.08 µM (active) | 1.58 µM (active) | inactive | inactive | inactive | inactive | inactive | inactive | inactive |
